Screens as filed in PubChem BioAssay.
Shown is part of a subset that was picked to be rich in hits.
KDM5B inh – Primary screen for KDM5B Histone Demethylases FDH-coupled qHTS; Lysine-specific demethylase 5B (Homo sapiens), Q9UGL1; KDM5B demethylase, FDH-coupled NADH fluorescence (FDH is formaldehyde dehydrogenase); Potency, µM (series often up to 57.7 µM), usual class: inhibitors; 220,000 compounds, 2.6% hits; AID 1347165, 2019; active means well fitted inhibition curve with a large enough effect; further: nearly all actives have a fitted effect of over 70% in size
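Compound dilutions met 200 nM (final) KDM5BΔAP for 10 min at room temperature before substrate addition. The substrate mix held 12.5 µM H3K4me3 with cofactors 25 µM α-ketoglutarate and 50 µM Fe²⁺. NADH signal gain over 30 min defined activity.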
A number is an active result; - = inactive.

SMILES	KDM5B inh
COc1ccc(Nc2ccc(NC(=O)Cn3cnc4c3c(=O)n(C)c(=O)n4C)cc2)cc1	-
COc1cc(Nc2c(C#N)cnc3c(OC)cccc23)cc(OC)c1OC	-
CSc1ccc(-c2ccc3c(c2)C(=O)N2CC[C@H](NC(=O)C4CCCC4)[C@H]2C(=O)N3)cc1	25µM
COCc1ccc2c(c1)c(OC(C)(C)C(=O)NCc1ccncc1)nn2Cc1ccccc1	-
Cc1cc(NCCCNc2ccccc2)nc(-c2cccnc2)n1	-
COc1cc(C=O)cc(Cl)c1OCc1ccc(F)cc1	-
CCOC(=O)c1c(NC(=O)c2noc3c2CC(C)CC3)sc(C)c1C (configuration not stated)	-
COc1ccc(S(=O)(=O)Nc2cccc(CCc3nc4ccccc4n3C)c2)cc1OC	-
COc1ccc(-c2nc(C)nc3c2CCN(CC2CC2)CC3)cc1	39.8µM
Cc1ccsc1-c1nc(-c2nnn3c2COC(c2ccccc2Cl)C3)no1 (configuration not stated)	-
CCOc1ccc(C2Cn3nnc(-c4nc(-c5ccccc5OCC)no4)c3CO2)cc1 (configuration not stated)	25µM
N#Cc1cccc(C(=O)N2CCNc3cnc(Nc4cccc(F)c4)nc3C2)c1	-
Cc1nc(CCNC(=O)CCC2CCCC2)no1	-
O=C(OCCOc1ccccc1Cl)c1cc(=O)c2ccccc2o1	-
O=C1CC2CCN(C(=O)c3cccc(Cl)c3)CC2CCN1 (configuration not stated)	-
COCCn1c(=O)c2c(n1Cc1ccccc1)CN(C(=O)c1cc3ccccc3n1C)CC2	-
O=C(CCC(=O)c1ccc(Cl)cc1)OCC(=O)c1cccc(I)c1	-
CN(C)CCCOC(=O)COc1ccc(Br)cc1	-
CCOC(=O)C1(Cc2ccc(OC)cc2)CCN(C(=O)CCc2ccccc2OC)CC1	-
COCCCNC(=O)c1cc(-c2cccnc2)nc2ccccc12	-
CCc1nn(C(CC)C(=O)NCc2ccccc2C)c(=O)c2cc3oc(C)cc3n12 (configuration not stated)	-
Cc1cc(-c2ccnc(-c3nnc(C)n3CCc3ccccc3)c2)ccn1	-
Cc1ccc(C)c(-n2c(Cc3cc(=O)[nH]c(=O)[nH]3)nnc2SCC(=O)c2ccccc2)c1	-
CCOc1ccc(NC(=O)CCc2c(C)nc3nc(C)nn3c2C)cc1	-
O=C(NC1CCCC1)C1CCN(C2=NS(=O)(=O)c3ccccc32)CC1	-
SMILES	KDM5B inh
O=C(Nc1cccc(C(F)(F)F)c1)c1cccc(NC(=O)c2ccc[n+]([O-])c2)c1	-
Cc1ccc(NC(=O)C2CCCN(C(=O)c3ccccc3)CCC(=O)NCC2)cc1 (configuration not stated)	-
N#Cc1cccc(-c2n[nH]c3c2CC(=O)N(Cc2ccccn2)C3)c1	35µM
CCc1n[nH]c(CC2CCN(C(=O)COc3ccc(F)cc3)CC2)n1	-
FC(F)(F)c1ccc(-c2cnc([C@@H]3COCCN3Cc3ccncc3)[nH]2)cc1	-
Cc1ccc(-c2nn(CC(=O)O)c(=O)c3ccccc23)cc1	-
COc1cccc(Nc2cccc(CN3CCC(C)(NC(C)=O)C3)c2)c1 (configuration not stated)	-
CC(C)c1nc(CNC(=O)c2ccc(N3CCCC(C(N)=O)C3)nc2)no1 (configuration not stated)	-
COc1cccc(CNC(=O)Cn2cccc2-c2nc(-c3ccc4c(c3)OCO4)no2)c1	28µM
Cc1oc(-c2cccs2)nc1CN1CCCC(c2ccn[nH]2)C1 (configuration not stated)	28µM
CC(C)CN1CCN(C(=O)CCC[C@H]2NC[C@@H]3C[C@H]2CN(Cc2ccccc2)C3)CC1	6.3µM
COc1ccc2nc([C@H]3CCN(C(=O)COCC(=O)O)C3)[nH]c2c1	-
CNS(=O)(=O)c1cccc(C(=O)NCC2(c3ccccc3)CCC2)c1	-
Cc1ccc(-c2ccc(=O)n(C(C)C(=O)Nc3c(C)cc(C)cc3C)n2)cc1 (configuration not stated)	-
O=C(N[C@H]1CCN2C(=O)c3cc(/C=C/c4ccc(O)cc4)ccc3NC(=O)[C@H]12)c1cnccn1	-
O=C(NCC1Cn2cccc2CN1Cc1ccccc1)c1ccncc1 (configuration not stated)	28µM
Cc1cc2cc(NS(=O)(=O)c3ccc(F)c(F)c3F)ccc2[nH]1	-
CC(C)CCNC(=O)c1cnc2c(c1)N(C(=O)Cc1cccc(C(F)(F)F)c1)CCC2	-
COc1ccc(CN[C@H]2C[C@H]3C(=O)NC[C@@H](CCC(=O)NCc4ccccc4)N3C2)cc1	35µM
CSc1ccc(-c2nc(CN3CCOC(CCO)C3)c(C)o2)cc1 (configuration not stated)	16µM
COc1nccnc1NC1CCN(C(=O)Cc2c(C)noc2C)CC1	31.6µM
CC(=O)N1CCC2(CC1)CN(C(=O)N(C)C)Cc1ccccc1O2	-
O=C(NCCc1noc(-c2cccnc2)n1)c1c2c(nc3ccccc13)CCCC2	-
Cc1ccc(-n2c(C)nnc2SCC(=O)Nc2c(C#N)c(C)c(C)n2Cc2ccccc2)cc1	-
CCN(CC)c1ncccc1CNC(=O)c1ccc(C)s1	-
SMILES	KDM5B inh
COc1cc(Cl)c(CN2C[C@H](NC(C)=O)[C@@H](C3CC3)C2)c(OC)c1	-
Cc1sc(-c2cccc(O)c2)nc1-c1ccccc1	-
CCN(CC)C(=O)[C@@H]1C[C@H](N)CN1C(=O)c1cc2ccccc2n(C)c1=O	31.6µM
Cc1cc(C)c(NC(=O)CC2(C(=O)O)CCCC2)c(C)c1	-
Cc1ccc(Cc2c(C)nc3nc(CC(=O)Nc4ccc(F)cc4)nn3c2C)cc1	-
Cc1cc(C)n(CC(=O)N[C@@H]2CN(c3ncccn3)C[C@H]2CN(C)C)n1	28µM
CSCCC(=O)NCc1ccc(C)s1	-
Fc1ccc(-c2nnc3ccc(N4CCN(Cc5ccccc5)CC4)nn23)nc1	-
COc1ccc(OCC2(C)COc3ccc(C(=O)N(C)C)cc3N2)cc1 (configuration not stated)	-
O=C(NC1CC1)C1(c2ccc(Br)cc2)CCCC1	-
O=C(CSc1nc2cc3c(cc2c(=O)n1Cc1ccco1)OCO3)Nc1ccc(F)cc1	-
O=S(=O)(/C=C/CN1CCOCC1)c1ccc2ccccc2c1	-
COc1ccccc1CCC(=O)N[C@@H]1CN(c2ncccn2)C[C@H]1CN(C)C	32µM
COc1cccc(CNC(=O)Cn2ccn3nc4c(c3c2=O)CCCC4)c1	25.1µM
O=C(NCc1ccsc1)c1nc(-c2ccc(Cl)cc2)c2cnccn12	-
Cc1cccc(NC(=O)CCn2cnnn2)c1	-
CCCC1(C(=O)O)CCCN(C(=O)c2cccnc2OCC)C1 (configuration not stated)	-
NS(=O)(=O)c1ccc(NC(c2ccccc2)c2ccccc2)c([N+](=O)[O-])c1	-
O=C(COC(=O)c1cc(=O)[nH]c2ccccc12)Nc1ccccc1C(=O)Nc1ccccc1	-
C/C(=N\NC(=O)C1CC1)c1ccncc1	-
CC(C)n1cc2cc(C(=O)NCc3ccccn3)sc2c1	25µM
CCc1noc(-c2ccn3c(CNC(=O)c4cccc(OC)c4)nnc3c2)n1	28µM
CCCCn1c(=O)[nH]c(=O)c2c1nc(COC(=O)C1CC1)n2C	-
CCOc1ccc(S(=O)(=O)N(CC)CC(=O)NCC2CCCO2)cc1Cl (configuration not stated)	-
